Laboratory results reported in the supplement of paper PMC13380429.

System: Vero E6 infected with SARS-CoV-2
Assay: inhibition of SARS-CoV-2 cytopathic effect; higher = more antiviral protection, active = above 15
Conditions: 48 h

Measured: inhibition of SARS-CoV-2 cytopathic effect

O=C1c2cccnc2OC[C@@H]2CCCN12
inactive: 1 nM 0.83% | 8.33 nM 1.33% | 100 nM 0.65% | 833.33 nM 0.64% | 10000 nM -2.21%

CCCn1c(=O)[nH]c2nc(-c3ccc(S(=O)(=O)O)cc3)[nH]c2c1=O
inactive: 1 nM 0.98% | 8.33 nM -0.31% | 100 nM -0.83% | 833.33 nM 0.97% | 10000 nM 0.55%

CC(C)NCC(O)c1ccccc1Cl (stereo not given) [clorprenaline]
inactive: 1 nM 2.05% | 8.33 nM 1% | 100 nM 0.74% | 833.33 nM 1.39% | 10000 nM -1.17%

COc1ccc(-c2nc(C(=O)N3CCN(C)CC3)sc2-c2ccc(OC)cc2)cc1
inactive: 1 nM -2.34% | 8.33 nM -0.77% | 100 nM -0.57% | 833.33 nM -2.37% | 10000 nM 0.19%

Cc1ccc2c(c1)[C@H]1CN(C)CC[C@H]1N2 [stobadine]
inactive: 1 nM 1.95% | 8.33 nM 2.65% | 100 nM 1.27% | 833.33 nM 1.23% | 10000 nM -0.96%

CCCCCCCCCCC(C)(C)C(=O)Nc1c(OC)cc(OC)cc1OC
inactive: 1 nM 0.52% | 8.33 nM 6.1% | 100 nM 5.14% | 833.33 nM 0.51% | 10000 nM 0.93%

Nc1ncnc2c1ncn2[C@@H]1O[C@@H]2COP(=O)(O)O[C@H]2[C@H]1O [cyclic-AMP]
inactive: 1 nM 3.59% | 8.33 nM -0.53% | 100 nM -1.76% | 833.33 nM -5.14% | 10000 nM 0.34%

O=c1ccn([C@@H]2O[C@H](CO)[C@@H](O)[C@H]2O)c(=O)[nH]1 [uridine]
inactive: 1 nM 0.24% | 8.33 nM 0.14% | 100 nM 0.2% | 833.33 nM -1.16% | 10000 nM 2.27%

COc1ccc(C(=O)NCc2ccc(OCCN(C)C)cc2)cc1OC [itopride]
inactive: 1 nM 0.25% | 8.33 nM -0.19% | 100 nM 1.77% | 833.33 nM -0.42% | 10000 nM 0.72%

Cc1cc(-c2nncc3c(C(C)(C)C)c(OCc4ncnn4C)nn23)no1
inactive: 1 nM 1.59% | 8.33 nM -1.07% | 100 nM 0.62% | 833.33 nM -3.08% | 10000 nM -1.02%

Nc1ncnc2c1c(-c1ccc(Oc3ccccc3)cc1)nn2C1CCCC1
inactive: 1 nM 3.63% | 8.33 nM 1.32% | 100 nM 0.15% | 833.33 nM -0.21% | 10000 nM -13.6%

c1cnc2c([O][Ga]([O]c3cccc4cccnc34)[O]c3cccc4cccnc34)cccc2c1 [gallium-triquinolin-8-olate]
inactive: 1 nM -0.23% | 8.33 nM 1.56% | 100 nM -0.49% | 833.33 nM 4.98% | 10000 nM 3.63%

C=C(C)[C@@H]1CC[C@]2(CO)CC[C@]3(C)[C@H](CC[C@@H]4[C@@]5(C)CC[C@H](O)C(C)(C)[C@@H]5CC[C@]43C)[C@@H]12
inactive: 1 nM -5.94% | 8.33 nM -10.1% | 100 nM -7.13% | 833.33 nM -9.2% | 10000 nM -12.6%

Clc1cccc(Nc2nnc(-c3ccccc3)c3ccccc23)c1
inactive: 1 nM 1.65% | 8.33 nM 2.3% | 100 nM 2.13% | 833.33 nM 1.98% | 10000 nM 2.92%

CN1CCN(c2ccc(Nc3ncc4cc(C#N)c(=O)n(C5CCCC5)c4n3)cc2)CC1
inactive: 1 nM 1.39% | 8.33 nM 1.36% | 100 nM -0.35% | 833.33 nM -6.03% | 10000 nM -6.23%

CNCc1cc(-c2ccccc2F)n(S(=O)(=O)c2cccnc2)c1 [vonoprazan]
inactive: 1 nM -3.91% | 8.33 nM -1.43% | 100 nM -1.96% | 833.33 nM -1.21% | 10000 nM -4.64%

O/N=C/c1ccc(-c2ccc(O)c(F)c2)c(Cl)c1O
inactive: 1 nM -3.41% | 8.33 nM -2.33% | 100 nM -2.06% | 833.33 nM -0.62% | 10000 nM -12.8%

CCCCNc1nc(N)c2[nH]c(=O)n(Cc3ccc(OCCN(C)C)nc3)c2n1
inactive: 1 nM -1.79% | 8.33 nM 0.48% | 100 nM 2.36% | 833.33 nM -0.4% | 10000 nM -0.44%

Cn1nnc(-c2ccc(-c3ccc(N4C[C@H](CO)OC4=O)cc3F)cn2)n1 [tedizolid]
inactive: 1 nM -0.87% | 8.33 nM 1.38% | 100 nM -1.69% | 833.33 nM 0.43% | 10000 nM -0.79%

CC(C)=CCC/C(C)=C/CNCCNC1C2CC3CC(C2)CC1C3 (stereo not given)
inactive: 1 nM 0.6% | 8.33 nM 0.09% | 100 nM 1.62% | 833.33 nM 1.05% | 10000 nM 0.17%

CC(C(=O)O)c1ccc2c(c1)[nH]c1ccc(Cl)cc12 (stereo not given) [carprofen]
inactive: 1 nM 4.44% | 8.33 nM 2.85% | 100 nM -6.45% | 833.33 nM 4.46% | 10000 nM 3.76%

Cc1cc(-c2ncc(CC(=O)Nc3ccc(-c4cnccn4)cn3)cc2C)ccn1
inactive: 1 nM -0.34% | 8.33 nM -0.01% | 100 nM -1.16% | 833.33 nM 1.44% | 10000 nM 2.89%

COc1ccc2[nH]c(-c3ccccc3)c(CCNC(C)=O)c2c1 [2-phenylmelatonin]
inactive: 1 nM 0.42% | 8.33 nM -1.88% | 100 nM 0.56% | 833.33 nM -2.59% | 10000 nM -0.4%

O=C(c1cc(S(=O)(=O)Nc2ccccc2F)c(F)cc1Cl)N1CCN2CCC[C@@H]2C1
inactive: 1 nM 1.66% | 8.33 nM 2.06% | 100 nM 1.64% | 833.33 nM 8.06% | 10000 nM -1.59%

CN1CCN(CCCN2c3ccccc3Sc3ccc(Cl)cc32)CC1 [prochlorperazine]
inactive: 1 nM -0.92% | 8.33 nM 0.64% | 100 nM 0.48% | 833.33 nM -0.06% | 10000 nM 14.6%

Oc1ccc(Cl)cc1 [parachlorophenol]
inactive: 1 nM 1.78% | 8.33 nM -0.13% | 100 nM 1.68% | 833.33 nM 2.25% | 10000 nM -1.37%

O=C(Nc1ccccc1C(=O)NC1CCCCNC1=O)c1cc2ccccc2s1 (stereo not given)
inactive: 1 nM -1.69% | 8.33 nM -3.72% | 100 nM -3.22% | 833.33 nM -1.52% | 10000 nM -0.14%

CCN(CC)CCOC(=O)c1cc(Cl)c(N)cc1OC
inactive: 1 nM 3.29% | 8.33 nM 3.49% | 100 nM 1.89% | 833.33 nM -0.08% | 10000 nM -0.47%

Cc1nc2c([nH]1)-c1ccccc1N(C(=O)c1ccc(NC(=O)c3ccccc3-c3ccccc3)cc1)CC2 [conivaptan]
inactive: 1 nM 3.24% | 8.33 nM -1.76% | 100 nM 0.14% | 833.33 nM -0.62% | 10000 nM -6.5%

Nc1c2c(nc3c1CCC3)CCCC2 [ipidacrine]
inactive: 1 nM 1.46% | 8.33 nM 1.94% | 100 nM 1.19% | 833.33 nM 0.32% | 10000 nM 3.14%

Cc1ccc([N+](=O)[O-])cc1O [2-methyl-5-nitrophenol]
inactive: 1 nM -2.8% | 8.33 nM -2.93% | 100 nM -4.49% | 833.33 nM -3.09% | 10000 nM -2.25%

c1cc2c(cc1[C@H]1OC[C@H]3[C@@H]1CO[C@@H]3c1ccc3c(c1)OCO3)OCO2 [sesamin]
inactive: 1 nM -1.62% | 8.33 nM -0.09% | 100 nM -0.37% | 833.33 nM 0.48% | 10000 nM -1.08%

Cc1nc2sccn2c(=O)c1CCN1CCC(=C(c2ccccc2)c2ccc(F)cc2)CC1
inactive: 1 nM 1.18% | 8.33 nM -2.89% | 100 nM 0.46% | 833.33 nM 2.57% | 10000 nM 1.02%

Cn1c(=O)c2[nH]cnc2n(C)c1=O [aminophylline]
inactive: 1 nM -0.89% | 8.33 nM -0.66% | 100 nM -1.42% | 833.33 nM -0.87% | 10000 nM -0.09%

Cc1cc2nc3c(=O)[nH]c(=O)nc-3n(C)c2cc1C=O
inactive: 1 nM 0.98% | 8.33 nM -1.25% | 100 nM -1.28% | 833.33 nM 2.07% | 10000 nM 1.18%

C[C@@H]1C[C@H]2[C@@H]3CCC4=CC(=O)C=C[C@]4(C)[C@@]3(Cl)[C@@H](O)C[C@]2(C)[C@@]1(OC(=O)c1ccco1)C(=O)CCl
inactive: 1 nM -0.2% | 8.33 nM -2.64% | 100 nM -2.34% | 833.33 nM -2.86% | 10000 nM 3.12%

O=C(O[C@H]1[C@H](OC(=O)c2cccnc2)[C@@H](OC(=O)c2cccnc2)[C@H](OC(=O)c2cccnc2)[C@@H](OC(=O)c2cccnc2)[C@H]1OC(=O)c1cccnc1)c1cccnc1 [inositol-hexanicotinate]
inactive: 1 nM 2.01% | 8.33 nM 3.15% | 100 nM 2.82% | 833.33 nM 0.04% | 10000 nM 0.85%

Nc1nc2c(ncn2COCCO)c(=O)[nH]1 [acyclovir]
inactive: 1 nM 12.6% | 8.33 nM 6.63% | 100 nM 6.1% | 833.33 nM 7.16% | 10000 nM 2.2%

Cc1cccc(C)c1-n1c(=O)c2cnc(Nc3ccc(N4CCN(C)CC4)cc3)nc2n2c3ccccc3nc12
inactive: 1 nM -1.2% | 8.33 nM -0.67% | 100 nM -2.31% | 833.33 nM 0.21% | 10000 nM -3.38%

C[C@@]1(C(=O)O)NCCc2cc(O)c(O)cc21 [salsolinol-1-carboxylic-acid]
inactive: 1 nM 0.05% | 8.33 nM -1.48% | 100 nM -1.16% | 833.33 nM 2.45% | 10000 nM 1.69%

O=c1oc(-c2ccc(C(F)(F)F)cc2)nn1Cc1cc(Cl)ccc1O
inactive: 1 nM -2.43% | 8.33 nM -1.09% | 100 nM 3.13% | 833.33 nM 3.7% | 10000 nM 13.8%
